# Measured values from PubChem BioAssay (NCATS).
# Several values for one entry are separate records, joined by “and”; a condition that tells them apart may be missing. Equal entries are not always repeated. Unmarked numbers belong to inactive results. Results filed as inconclusive are left out. Where a call stands in place of a potency, no number is given. Activity calls are given as the source filed them. Unless noted, the call rests on the fitted dose curve; in most records, active means well fitted curve in the direction sought with a large enough effect; inconclusive means small, poorly fitted or top-dose-only effect, or another doubt; inactive means no such curve, though single readings can be large; an effect the other way counts as inactive or inconclusive.
# Experiments:
# [1] = target: Cytochrome P450 3A4 (Homo sapiens) (UniProt P08684); test: qHTS Assay for Inhibitors and Substrates of Cytochrome P450 3A4 (AID 884); further: nearly all actives have a fitted effect of over 50% in size; further: potency means the concentration at half of the fitted maximal effect
# Sequence of Cytochrome P450 3A4 (Homo sapiens) (P08684 whole entry, looked up): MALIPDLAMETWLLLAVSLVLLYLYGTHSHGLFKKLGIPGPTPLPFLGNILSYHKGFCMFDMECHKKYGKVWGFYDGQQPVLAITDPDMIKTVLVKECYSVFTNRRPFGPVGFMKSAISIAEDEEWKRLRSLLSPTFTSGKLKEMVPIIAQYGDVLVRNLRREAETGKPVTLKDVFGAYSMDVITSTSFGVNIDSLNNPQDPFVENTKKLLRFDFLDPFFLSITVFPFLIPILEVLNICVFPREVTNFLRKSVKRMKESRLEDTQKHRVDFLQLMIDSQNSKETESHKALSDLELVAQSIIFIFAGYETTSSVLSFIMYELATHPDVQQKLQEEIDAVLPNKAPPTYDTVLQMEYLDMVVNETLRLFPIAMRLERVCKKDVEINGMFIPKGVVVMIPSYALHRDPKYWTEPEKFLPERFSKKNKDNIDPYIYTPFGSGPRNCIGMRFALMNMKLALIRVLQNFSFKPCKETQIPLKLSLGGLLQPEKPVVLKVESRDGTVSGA
# Outline: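 Luminescent readout of luciferin produced by CYP3A4 (20 nM) dealkylation of Luciferin-PPXE, 25 uM (its KM). NADPH-driven reaction ran 60 min at RT after 10 min compound preincubation; data scaled to 57 uM ketoconazole as 100% inhibition.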
# [2] = Confirmation and Secondary Assay for Modulators of Hemoglobin Beta Chain Splicing at IVS2 654 locus (AID 910);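 further: HeLa cells stably carrying EGFP split by mutant beta-globin IVS2-654 intron; per-well total GFP intensity by laser scanning cytometry after 2-day treatment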
# Outline: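 Readout: per-well total peak green fluorescence (488 nm ex, 500–520 nm em) from objects 5–250 µm, reflecting correct splicing of an EGFP-654 reporter. Compounds were applied for 2 days at 37 °C to overnight-plated HeLa EGFP-654 cells; controls were DMSO and 500 nM IVS2-654 PNA.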
# [3] = Confirmation and Secondary Assay for Modulators of Hemoglobin Beta Chain Splicing at IVS2 705 locus (AID 930);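 further: HeLa cells stably expressing the EGFP-705 splicing reporter; GFP fluorescence per well restored by corrected splicing of the IVS2-705 intron in EGFP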
# Outline: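 Secondary splice-site specificity test uses HeLa expressing CMV-driven EGFP interrupted by IVS2-705; cells were treated 2 days at 37C with 500 nM antisense PNA as positive control.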
# [4] = target: DNA dC->dU-editing enzyme APOBEC-3G (Homo sapiens) (UniProt Q9HC16); test: qHTS for inhibitors of Vif-A3G interactions: Validation (AID 588379)
# Sequence of DNA dC->dU-editing enzyme APOBEC-3G (Homo sapiens) (Q9HC16 whole entry, looked up): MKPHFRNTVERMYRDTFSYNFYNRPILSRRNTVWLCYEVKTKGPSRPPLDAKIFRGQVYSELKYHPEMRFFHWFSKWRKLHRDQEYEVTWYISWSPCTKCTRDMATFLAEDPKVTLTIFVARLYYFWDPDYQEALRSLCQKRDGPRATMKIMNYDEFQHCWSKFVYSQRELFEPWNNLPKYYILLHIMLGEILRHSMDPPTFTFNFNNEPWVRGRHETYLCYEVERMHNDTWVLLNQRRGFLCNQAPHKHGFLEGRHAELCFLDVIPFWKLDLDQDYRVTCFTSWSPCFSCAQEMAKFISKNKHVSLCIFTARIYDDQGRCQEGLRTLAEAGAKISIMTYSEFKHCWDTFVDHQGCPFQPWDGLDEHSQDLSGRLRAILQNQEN
# Outline: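 Yellow fluorescence (Ex 488, Em 500-530) of Vif-coexpressing HeLa A3G-eYFP cells, scanned by Acumen cytometer, reports blocked A3G degradation. Cells plated at 700/well overnight at 37 deg C before compound addition, then a further overnight compound incubation at 37 deg C.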
# DFO2036 = test: qHTS profiling for inhibitors of Plasmodium falciparum proliferation (AID 504749); further: nearly all actives have a fitted effect of over 60% in size; settings: P. falciparum in erythrocytes, SYBR Green DNA, 72 h; series mostly up to 12.8 µM
# Outline: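 In a 72 h erythrocytic culture (37 C, humidified, 5% CO2) at 2.5% hematocrit and 0.3% starting parasitemia, compounds were tested; SYBR Green I in detergent lysis buffer stained parasite DNA overnight.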
# [5] = target: Cytochrome P450 2C9 (Homo sapiens) (UniProt P11712); test: qHTS Assay for Inhibitors and Substrates of Cytochrome P450 2C9 (AID 883); further: nearly all actives have a fitted effect of over 60% in size; further: potency means the concentration at half of the fitted maximal effect
# Sequence of Cytochrome P450 2C9 (Homo sapiens) (P11712 whole entry, looked up): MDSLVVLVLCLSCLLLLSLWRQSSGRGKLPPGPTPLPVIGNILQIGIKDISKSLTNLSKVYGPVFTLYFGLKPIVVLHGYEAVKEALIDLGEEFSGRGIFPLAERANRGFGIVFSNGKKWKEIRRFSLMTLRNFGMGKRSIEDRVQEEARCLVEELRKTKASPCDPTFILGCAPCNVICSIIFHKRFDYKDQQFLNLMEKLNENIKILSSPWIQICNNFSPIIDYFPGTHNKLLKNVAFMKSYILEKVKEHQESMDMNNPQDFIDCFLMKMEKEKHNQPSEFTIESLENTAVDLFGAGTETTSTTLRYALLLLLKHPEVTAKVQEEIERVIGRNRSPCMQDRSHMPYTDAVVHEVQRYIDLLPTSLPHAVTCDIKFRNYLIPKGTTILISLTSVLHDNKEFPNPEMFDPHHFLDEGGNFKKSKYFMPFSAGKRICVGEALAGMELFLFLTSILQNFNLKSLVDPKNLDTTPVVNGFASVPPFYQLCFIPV
# Outline: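 Turnover of Luciferin-H (100uM, KM) by 10nM human CYP2C9 was measured over 60 min at 37C with NADPH regeneration; inhibitors and some substrates reduce luminescence. Data normalized to sulphaphenazole 57uM.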
# [6] = qHTS Assay for Identification of Small Molecule Agonists for Thrombopoietin (TPO) Signaling Pathway (AID 917)
# Outline: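 Human TPO receptor–transfected Ba/F3 cells (murine, IL-3-dependent) in IL-3-deficient medium; compounds plus TPO at EC50, 26 pM final; 24 hrs, 37 C; GpIIb-luciferase luminescence after 10 min RT detection.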
# [7] = target: Muscarinic acetylcholine receptor M1 (Rattus norvegicus) (UniProt P08482); test: qHTS Assay for Antagonists of Acetylcholine Muscarinic M1 Receptor: Kinetic Measurement of Intracellular Calcium Response (AID 943);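 further: Fluo-4 calcium signal as peak divided by basal fluorescence over 4 min; nearly all actives have a fitted effect of over 75% in size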
# Sequence of Muscarinic acetylcholine receptor M1 (Rattus norvegicus) (P08482 whole entry, looked up): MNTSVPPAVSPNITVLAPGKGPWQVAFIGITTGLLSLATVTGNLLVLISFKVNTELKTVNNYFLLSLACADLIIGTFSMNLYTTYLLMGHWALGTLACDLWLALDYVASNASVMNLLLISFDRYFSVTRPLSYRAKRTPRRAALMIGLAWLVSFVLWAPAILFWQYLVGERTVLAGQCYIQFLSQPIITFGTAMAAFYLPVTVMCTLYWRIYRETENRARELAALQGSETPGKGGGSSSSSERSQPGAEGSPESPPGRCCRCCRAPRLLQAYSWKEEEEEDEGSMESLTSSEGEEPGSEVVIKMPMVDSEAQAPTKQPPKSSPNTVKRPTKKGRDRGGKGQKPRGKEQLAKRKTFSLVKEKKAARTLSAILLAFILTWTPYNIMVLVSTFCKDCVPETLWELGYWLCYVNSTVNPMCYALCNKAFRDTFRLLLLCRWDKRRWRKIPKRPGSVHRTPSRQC
# Outline: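 Read-out: peak over basal Fluo-4 fluorescence, kinetic at 1 Hz for 4 min after EC80 carbachol (100 nM final). Rat M1-CHO cells, dye loaded 1 h at 37C, compound added 10 min before agonist.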
# [8] = target: Muscarinic acetylcholine receptor M1 (Rattus norvegicus) (UniProt P08482); test: qHTS Assay for Antagonists of Acetylcholine Muscarinic M1 Receptor: Measurement of IP-One Response (AID 944); further: nearly all actives have a fitted effect of over 75% in size
# Outline: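 Read-out: HTRF competition between d2-IP1 and Eu-cryptate anti-IP1 antibody, emission 620 and 665 nm. Stimulus was carbachol, EC80 (200 nM), for 30 min in M1-CHO cells (rat receptor), after 10 min compound pre-treatment.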
# [9] = target: Cytochrome P450 2C19 (Homo sapiens) (UniProt P33261); test: qHTS Assay for Inhibitors and Substrates of Cytochrome P450 2C19 (AID 899); further: nearly all actives have a fitted effect of over 60% in size; further: potency means the concentration at half of the fitted maximal effect
# Sequence of Cytochrome P450 2C19 (Homo sapiens) (P33261 whole entry, looked up): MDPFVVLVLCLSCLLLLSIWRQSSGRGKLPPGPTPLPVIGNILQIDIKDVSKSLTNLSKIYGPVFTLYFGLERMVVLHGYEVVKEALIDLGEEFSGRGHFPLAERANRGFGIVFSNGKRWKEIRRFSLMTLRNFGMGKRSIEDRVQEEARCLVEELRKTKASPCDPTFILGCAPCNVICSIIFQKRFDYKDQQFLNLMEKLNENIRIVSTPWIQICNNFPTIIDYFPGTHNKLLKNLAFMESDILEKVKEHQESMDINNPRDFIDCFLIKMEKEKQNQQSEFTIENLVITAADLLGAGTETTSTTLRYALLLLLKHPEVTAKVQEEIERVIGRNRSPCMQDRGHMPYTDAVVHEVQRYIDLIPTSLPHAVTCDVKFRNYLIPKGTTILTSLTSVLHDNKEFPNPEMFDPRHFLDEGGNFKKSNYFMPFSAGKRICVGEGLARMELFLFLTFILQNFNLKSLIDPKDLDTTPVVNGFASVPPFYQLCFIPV
# Outline: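 Reactions contain 5nM enzyme, 10uM Luciferin-H EGE (KM) and 50mM KPO4; compound preincubates 10 min at 37C, NADPH regeneration starts turnover for 60 min. Luminescence after detection reagent gives activity.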
# [10] = target: Cytochrome P450 2D6 (Homo sapiens) (UniProt P10635); test: qHTS Assay for Inhibitors and Substrates of Cytochrome P450 2D6 (AID 891); further: potency means the concentration at half of the fitted maximal effect; nearly all actives have a fitted effect of over 60% in size
# Outline: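 Luminescent read-out of luciferin formed by 5 nM human CYP2D6 demethylating 30 uM Luciferin-ME EGE (Km level) over 60 min at room temperature after NADPH regeneration addition. Data normalized to full inhibition by 1.43 uM quinidine.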
# [11] = S16 Schwann cell PMP22 intronic element beta-lactamase assay (AID 624044; calls by dose curve; further: nearly all actives have a fitted effect of over 15% in size)
# Outline: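 Beta-lactamase reporter under a PMP22 intronic regulatory element in stable S16 rat Schwann cells; 24 h compound exposure. 460 nm blue signal normalized between DMSO (0%) and potassium clavulanate, with 535 nm FRET tracking viability; curves classed by r2 and response.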
# [12] = target: Dual specificity protein kinase CLK4 (Homo sapiens) (UniProt Q9HAZ1); test: qHTS Assay for Inhibitors of CDC-like Kinase 4 (Kinase-Glo Assay) (AID 1770); further: nearly all actives have a fitted effect of over 65% in size; further: potency means the concentration at half of the fitted maximal effect
# Sequence of Dual specificity protein kinase CLK4 (Homo sapiens) (Q9HAZ1 whole entry, looked up): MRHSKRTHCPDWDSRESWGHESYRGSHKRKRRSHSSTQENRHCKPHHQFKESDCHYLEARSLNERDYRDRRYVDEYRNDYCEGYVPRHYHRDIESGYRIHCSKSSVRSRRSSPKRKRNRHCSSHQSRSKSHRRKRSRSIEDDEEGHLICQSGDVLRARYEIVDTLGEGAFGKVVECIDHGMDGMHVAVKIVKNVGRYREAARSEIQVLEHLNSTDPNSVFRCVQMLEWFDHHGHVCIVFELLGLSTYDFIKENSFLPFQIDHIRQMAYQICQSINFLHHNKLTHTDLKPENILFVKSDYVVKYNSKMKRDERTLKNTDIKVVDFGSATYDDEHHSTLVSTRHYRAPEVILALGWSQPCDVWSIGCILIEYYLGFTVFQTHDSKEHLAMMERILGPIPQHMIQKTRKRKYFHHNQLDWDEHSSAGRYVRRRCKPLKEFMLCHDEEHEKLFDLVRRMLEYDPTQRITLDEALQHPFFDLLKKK
# Outline: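 Clk4 25 nM, RS peptide 100 uM, ATP 1 uM, pH 7.5 Tris, 10 mM MgCl2, 2.5 mM DTT; 4.5 h RT; ATP depletion read by Kinase-Glo luminescence.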
# [13] = target: Dual specificity protein kinase CLK4 (Homo sapiens) (UniProt Q9HAZ1); test: qHTS Assay for Inhibitors of CDC-like Kinase 4 (ADP-Glo Assay) (AID 1771); further: nearly all actives have a fitted effect of over 70% in size; further: potency means the concentration at half of the fitted maximal effect
# Outline: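 25 nM Clk4, 100 uM RS peptide, 1 uM ATP (final); 2 mM MgCl2, 0.5 mM EGTA, 2.5 mM DTT, 0.01% Triton X-100; 1 hr RT. ADP-Glo readout: ATP depletion 45 min, conversion/luciferase 30 min, luminescence.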
# [14] = target: Dual specificity protein kinase CLK4 (Homo sapiens) (UniProt Q9HAZ1); test: qHTS Assay for Inhibitors of CDC-like Kinase 4 (ADP-FP Assay) (AID 1795); further: nearly all actives have a fitted effect of over 60% in size; further: potency means the concentration at half of the fitted maximal effect;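 on activity change, negative = inhibition: recombinant human CLK4 phosphorylating RS repeat peptide at 1 µM ATP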
# Outline: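 Kinase activity was followed as ADP output, converted from fluorescence polarization with a calibration curve. Reactions ran one hour at low ATP (1 uM) with RS peptide substrate.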
# [15] = target: Rap guanine nucleotide exchange factor 3 (Homo sapiens) (UniProt O95398); test: Confirmatory qHTS for agonist of cAMP-regulated guanine nucleotide exchange factor 3 (EPAC1) (AID 1645881);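 further: EPAC1 catalysed release of BODIPY-GDP from Rap1B seen as fluorescence loss; nearly all actives have a fitted effect of over 75% in size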
# Sequence of Rap guanine nucleotide exchange factor 3 (Homo sapiens) (O95398 whole entry, looked up): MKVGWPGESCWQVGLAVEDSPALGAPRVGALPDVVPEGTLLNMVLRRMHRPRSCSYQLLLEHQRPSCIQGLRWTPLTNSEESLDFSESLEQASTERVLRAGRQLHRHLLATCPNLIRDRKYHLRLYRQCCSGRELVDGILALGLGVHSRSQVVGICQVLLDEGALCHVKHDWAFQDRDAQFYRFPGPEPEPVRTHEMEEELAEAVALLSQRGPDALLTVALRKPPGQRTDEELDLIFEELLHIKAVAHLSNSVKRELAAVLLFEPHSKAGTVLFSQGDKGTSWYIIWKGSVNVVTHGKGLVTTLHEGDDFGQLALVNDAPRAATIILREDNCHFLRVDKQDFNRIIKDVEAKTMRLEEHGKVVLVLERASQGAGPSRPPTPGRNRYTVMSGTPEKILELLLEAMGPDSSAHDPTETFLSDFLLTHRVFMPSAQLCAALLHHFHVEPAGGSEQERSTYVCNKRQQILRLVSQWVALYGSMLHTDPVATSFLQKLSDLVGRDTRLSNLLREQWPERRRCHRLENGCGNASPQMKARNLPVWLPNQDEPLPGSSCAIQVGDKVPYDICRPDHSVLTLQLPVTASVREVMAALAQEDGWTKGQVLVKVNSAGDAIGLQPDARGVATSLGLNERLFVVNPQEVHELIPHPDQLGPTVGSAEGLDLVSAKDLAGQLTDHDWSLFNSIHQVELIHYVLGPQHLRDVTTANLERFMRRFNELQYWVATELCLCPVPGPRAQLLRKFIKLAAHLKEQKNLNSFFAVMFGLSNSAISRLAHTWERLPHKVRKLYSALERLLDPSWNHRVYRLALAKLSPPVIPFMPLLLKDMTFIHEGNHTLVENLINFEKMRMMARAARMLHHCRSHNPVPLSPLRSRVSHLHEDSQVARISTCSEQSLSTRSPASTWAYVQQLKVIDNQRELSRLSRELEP
# [16] = target: Rap guanine nucleotide exchange factor 4 (Homo sapiens) (UniProt Q8WZA2); test: Confirmatory qHTS for agonist of cAMP-regulated guanine nucleotide exchange factor 4 (EPAC2) (AID 1645884);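 further: nucleotide exchange releases bodipy-GDP from Rap1 and this lowers its fluorescence; nearly all actives have a fitted effect of over 65% in size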
# Sequence of Rap guanine nucleotide exchange factor 4 (Homo sapiens) (Q8WZA2 whole entry, looked up): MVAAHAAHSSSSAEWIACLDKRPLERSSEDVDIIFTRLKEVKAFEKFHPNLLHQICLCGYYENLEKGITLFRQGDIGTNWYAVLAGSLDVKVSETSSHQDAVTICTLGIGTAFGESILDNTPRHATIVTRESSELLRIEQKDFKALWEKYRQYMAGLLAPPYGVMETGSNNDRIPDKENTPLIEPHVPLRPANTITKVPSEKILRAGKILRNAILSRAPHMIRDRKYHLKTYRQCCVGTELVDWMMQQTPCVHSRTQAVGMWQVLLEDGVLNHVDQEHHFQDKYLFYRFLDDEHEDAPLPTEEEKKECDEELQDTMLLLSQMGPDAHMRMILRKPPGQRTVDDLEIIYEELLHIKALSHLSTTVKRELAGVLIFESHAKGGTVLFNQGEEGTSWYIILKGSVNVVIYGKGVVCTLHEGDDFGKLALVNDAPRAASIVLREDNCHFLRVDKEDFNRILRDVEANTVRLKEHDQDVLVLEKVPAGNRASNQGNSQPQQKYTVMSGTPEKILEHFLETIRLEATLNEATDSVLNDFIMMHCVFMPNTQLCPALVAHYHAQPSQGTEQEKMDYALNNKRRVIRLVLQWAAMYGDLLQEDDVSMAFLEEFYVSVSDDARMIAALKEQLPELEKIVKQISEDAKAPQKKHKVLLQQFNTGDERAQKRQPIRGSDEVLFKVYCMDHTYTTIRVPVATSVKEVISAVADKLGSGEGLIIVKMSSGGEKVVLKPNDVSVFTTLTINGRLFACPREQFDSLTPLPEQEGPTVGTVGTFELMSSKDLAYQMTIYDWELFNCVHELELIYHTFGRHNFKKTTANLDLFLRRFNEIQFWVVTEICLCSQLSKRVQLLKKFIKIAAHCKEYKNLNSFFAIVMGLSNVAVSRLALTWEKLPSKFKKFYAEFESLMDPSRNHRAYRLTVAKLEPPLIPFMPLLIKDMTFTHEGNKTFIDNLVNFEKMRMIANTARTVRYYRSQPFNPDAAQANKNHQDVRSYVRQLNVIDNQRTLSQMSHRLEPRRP
# [17] = target: Rap guanine nucleotide exchange factor 4 (Homo sapiens) (UniProt Q8WZA2); test: Confirmatory qHTS for antagonist of cAMP-regulated guanine nucleotide exchange factor 4 (EPAC2) (AID 1645885); further: nearly all actives have a fitted effect of over 25% in size; further: potency means the concentration at half of the fitted maximal effect
# [18] = qHTS Assay for Identification of Small Molecule Agonists for Hypoxia Response Element Signaling Pathway (AID 914; active means well fitted activation curve with a large enough effect in the signal ratio, with a control signal flat, not every such curve was filed as active; the % refers to the signal ratio; further: potency means the concentration at half of the fitted maximal effect); settings: ME-180 (cervical carcinoma) HRE-bla reporter, beta-lactamase ratio, CoCl2, 17 h; activation: active compounds read high
# Outline: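 qHTS titration; ME-180 HRE-bla cells; EC50 CoCl2 co-treatment, 17 h at 37 degrees Celsius; CCF4 dye, ex 405nm, em 460nm and 530nm; %Activity from ratio; AC50.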
structure (smiles),measurement,setting,value
C=C1C2CC[C@@]3(C)C(c4ccoc4)OC(=O)C[C@@]13OC1CC(O)C(C)(C)C(CC(=O)OC)[C@@]12C (some centres not stated),Potency,[1],12.6 µM (active) and 7.94 µM (active)
same,Potency,[2],inactive
same,outcome,[3],inactive
O=c1[nH]cnc2c1ncn2C1OC(CO)C(O)C1O (configuration not stated),Potency,[1],inactive
same,Potency,[2],inactive
same,outcome,[3],inactive
same,outcome,[4],inactive
same,Potency,DFO2036,inactive
O=C(O)[C@H]1CCCN(CCC=C(c2ccccc2)c2ccccc2)C1,Potency,[5],7.94 µM (active)
same,outcome,[6],inactive
same,Potency,[7],inactive
same,Potency,[8],inactive
Cc1ccccc1[C@@H](OCCN(C)C)c1ccccc1,Potency,[5],inactive
same,outcome,[6],inactive
CC1(C)Oc2ccc(C#N)cc2[C@H](N2CCCC2=O)[C@H]1O,Potency,[5],inactive
same,Potency,[9],inactive
same,outcome,[4],inactive
CCCN1C[C@H](CSC)C[C@H]2c3cccc4[nH]cc(c34)C[C@@H]21,Potency,[5],inactive
same,Potency,[10],0.0316 µM (active)
same,Potency,[9],inactive
N=c1ccn2c(n1)OC1C(O)C(CO)OC12 (configuration not stated),Potency,[1],inactive
same,Potency,[2],inactive
same,outcome,[3],inactive
C[N+]1(C)CCC[C@@H](OC(=O)C(O)(c2ccccc2)c2ccccc2)C1,Potency,[9],inactive
C/C=C\C(=O)N(CC)c1ccccc1C,Potency,[1],inactive
CC(=O)Nc1c(I)c(C(=O)N[C@H]2[C@@H](O)[C@H](O)[C@H](CO)O[C@@H]2O)c(I)c(N(C)C(C)=O)c1I,outcome,[11],inactive
COC(=O)C1OC(=O)C2OC23[C@]2(C)C(O)CC4C(C)(C)C(OC(C)=O)CC(OC(C)=O)[C@@]4(C)C2CC[C@@]13C (some centres not stated),Potency,[1],251 nM (active) and 794 nM (active)
same,Potency,[2],inactive
CN(C)c1ncc2nc(-c3cccs3)c(=O)n(-c3ccccc3)c2n1,Potency,[12],inactive
same,Potency,[13],inactive
same,Potency,[14],inactive
Nc1ncnc2c1ncn2C1OC(CO)C(O)C1O (configuration not stated),Potency,[2],inactive
same,outcome,[3],inactive
CS(=O)(=O)Nc1cccc(-c2cncnc2Nc2ccccc2)c1,Potency,[1],0.501 µM (active)
same,Potency,[13],22.4 µM (active)
same,Potency,[14],inactive
O=c1c(-c2ccc(F)cc2)nc2cncnc2n1Cc1ccc(F)cc1,Potency,[12],inactive
same,Potency,[14],inactive
O=c1c(O)c(-c2ccc(O)cc2)oc2ccccc12,Potency,[1],12.6 µM (active)
same,Potency,[2],inactive
CC(CCC(=O)O)C1CCC2C3C(O)C[C@@H]4CC(O)CC[C@@]4(C)C3CC[C@@]12C (some centres not stated),Potency,[2],inactive
same,outcome,[3],inactive
CCNc1ncc2nc(-c3ccc(F)cc3)c(=O)n(-c3ccccc3)c2n1,Potency,[12],inactive
same,Potency,[13],inactive
same,Potency,[14],inactive
Cc1cnc(CNc2cc(-c3ccccc3CN(C)C)ncn2)cn1,Potency,[12],inactive
same,Potency,[14],inactive
C=CC(C)(C)c1c2c(c(O)c3c(=O)c4ccc(O)c(O)c4oc13)C=CC(C)(C)O2,Potency,[15],inactive
same,Potency,[16],inactive
COc1ccc(C(=O)N2CCC[C@@]3(CCN(Cc4cc(C(F)(F)F)cc(C(F)(F)F)c4)C3)C2)cc1,Potency,[1],3.16 µM (active)
same,Potency,[15],inactive
same,Potency,[16],inactive
same,Potency,[17],55.5 µM (active)
Nc1ccccc1C(=O)CC(N)C(=O)O (configuration not stated),Potency,[1],inactive
same,Potency,[2],inactive
same,outcome,[3],inactive
same,outcome,[4],inactive
COc1ccc(CNc2nc(-c3ccc4c(c3)OCO4)nc3ccccc23)c(OC)c1,Potency,[1],1.26 µM (active)
same,Potency,[9],7.94 µM (active)
same,Potency,[12],inactive
same,Potency,[13],inactive
same,Potency,[14],inactive
same,Potency,[15],inactive
same,Potency,[16],inactive
same,Potency,[17],inactive
FC(F)(F)c1ccccc1-c1cc(NCc2cccnc2)ncn1,Potency,[12],inactive
same,Potency,[14],inactive
COc1cccc(Nc2ncc3nc(CCc4ccccc4)c(=O)n(Cc4cccs4)c3n2)c1,Potency,[12],inactive
same,Potency,[13],inactive
same,Potency,[14],inactive
COc1cccc(Cn2c(=O)c(-c3ccc(F)cc3)nc3cnc(N4CCOCC4)nc32)c1,Potency,[9],inactive
same,Potency,[18],3.16 µM (active)
same,Potency,[12],inactive
same,Potency,[13],inactive
same,Potency,[14],inactive
same,Potency,[15],inactive
same,Potency,[16],inactive
same,Potency,[17],inactive
COc1ccc(C(=O)N2CCC[C@@]3(CCN(c4cccc(-c5ccccc5)c4)C3)C2)cc1,Potency,[1],3.16 µM (active)
same,Potency,[9],7.94 µM (active)
Cn1c(=O)c(-c2ccc(Cl)cc2)nc2cnc(Oc3ccccc3)nc21,Potency,[1],inactive
CCNc1ncc2nc(-c3cccs3)c(=O)n(Cc3cccc(OC)c3)c2n1,Potency,[12],inactive
same,Potency,[14],inactive
Nc1ccn(C2OC(CO)C(O)C2O)c(=O)n1 (configuration not stated),outcome,[3],inactive
Cc1cnc(CNc2cc(-c3cccc(C#N)c3)ncn2)cn1,Potency,[12],31.6 µM (active)
same,Potency,[13],35.5 µM (active)
CS(=O)(=O)Nc1cccc(-c2cc(NCc3cccs3)ncn2)c1,"activity change, negative = inhibition",[5],35.3% [at 2.29 µM]
same,Potency,[12],10 µM (active)
same,Potency,[13],12.6 µM (active)
same,Potency,[14],12.6 µM (active)
COc1cccc(-c2nccc(NCc3cccs3)n2)c1,Potency,[1],5.01 µM (active)
same,Potency,[10],0.316 µM (active)
same,Potency,[12],8.91 µM (active)
same,Potency,[13],8.91 µM (active)
same,Potency,[14],10 µM (active)
same,Potency,[15],inactive
same,Potency,[16],inactive
same,Potency,[17],62.2 µM (active)
N#Cc1cccc(-c2nc(Nc3ccccc3)c3ccccc3n2)c1,Potency,[2],inactive
same,outcome,[3],inactive
c1ccc(Nc2ncncc2-c2ccc3c(c2)OCO3)cc1,Potency,[1],0.794 µM (active)
same,Potency,[9],0.251 µM (active)
